Measured values taken from PubChem BioAssay (EPA / NIEHS).
Calls of active or inactive are those of the source. Rule for the calls: active = hit-call score of the fitted dose curve at least 0.9, where 1 is the maximum; inactive = score below 0.9.

Assays:
[1] = read-out: Cyclin D2 (CCND2), CCND2 (gene 894); assay: LTEA_HepaRG_CCND2: Life Technologies and Expression Analysis (LTEA) Assay for Cyclin D2 (CCND2) using HepaRG (AID 2283449); conditions: mRNA level, 48 h; actives raise or lower the signal;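 note: CCND2 transcript measured by TaqMan qRT-PCR and normalised to three housekeeping genes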
Method in brief: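 Chemicals in 0.5% DMSO, eight half-log concentrations from 100 uM top, were applied in duplicate for 48 h to human HepaRG cells in serum-free induction medium. CCND2 mRNA by TaqMan qRT-PCR, normalised to ACTB/GAPDH/POLR2A; bidirectional fit versus DMSO.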

[2] = read-out: Cyclin Dependent Kinase Inhibitor 1A (CDKN1A), CDKN1A (gene 1026); assay: LTEA_HepaRG_CDKN1A: Life Technologies and Expression Analysis (LTEA) Assay for Cyclin Dependent Kinase Inhibitor 1A (CDKN1A) using HepaRG (AID 2283450); conditions: mRNA level, 48 h; actives raise or lower the signal
Method in brief: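 Gain or loss of CDKN1A transcript is scored by bidirectional fitting against 0.5% DMSO vehicle. Human HepaRG cultures receive chemicals for 48 h across an 8-point series peaking at 100 uM; expression comes from qRT-PCR.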

[3] = read-out: Cyclin D1 (CCND1), CCND1 (gene 595); assay: LTEA_HepaRG_CCND1: Life Technologies and Expression Analysis (LTEA) Assay for Cyclin D1 (CCND1) using HepaRG (AID 2283451); conditions: mRNA level, 48 h; actives raise or lower the signal
Method in brief: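 Expression change is measured by qRT-PCR in HepaRG cells after 48 h treatment across eight concentrations topping at 100 uM, with duplicate wells and DMSO (0.5%) serving as baseline for bidirectional fitting.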

[4] = read-out: catalase (CAT), CAT (gene 847); assay: LTEA_HepaRG_CAT: Life Technologies and Expression Analysis (LTEA) Assay for catalase (CAT) using HepaRG (AID 2283452); conditions: mRNA level, 48 h; actives raise or lower the signal
Method in brief: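 HepaRG cells in serum-free induction medium, 0.5% DMSO vehicle, exposed 48 h in duplicate over 8 half-log concentrations from 100 uM. CAT mRNA measured by qRT-PCR, normalized to ACTB, GAPDH, POLR2A; bidirectional fit versus DMSO.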

[5] = read-out: flavin-containing dimethylaniline monooxygenases 3 (FMO3), FMO3 (gene 2328); assay: LTEA_HepaRG_FMO3: Life Technologies and Expression Analysis (LTEA) Assay for flavin-containing dimethylaniline monooxygenases 3 (FMO3) using HepaRG (AID 2283453); conditions: mRNA level, 48 h; actives raise or lower the signal
Method in brief: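 Differentiated HepaRG cells in serum-free induction medium, exposed 48 h in duplicate to 8 half-log concentrations up to 100 uM in 0.5% DMSO. FMO3 mRNA by qRT-PCR, normalized to ACTB, GAPDH, POLR2A; bidirectional fit vs DMSO.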

[6] = read-out: Cytochrome P450 (CYP1A1), CYP1A1 (gene 1543); assay: LTEA_HepaRG_CYP1A1: Life Technologies and Expression Analysis (LTEA) Assay for Cytochrome P450 (CYP1A1) using HepaRG (AID 2283454); conditions: mRNA level, 48 h; actives raise or lower the signal
Method in brief: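 Using HepaRG cultures with 0.5% DMSO as vehicle, eight-concentration exposures (max 100 uM) lasted 48 h. Transcript levels were measured by TaqMan qRT-PCR and normalized to ACTB, GAPDH and POLR2A.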

[7] = read-out: Forkhead box O1 (FOXO1), FOXO1 (gene 2308); assay: LTEA_HepaRG_FOXO1: Life Technologies and Expression Analysis (LTEA) Assay for Forkhead box O1 (FOXO1) using HepaRG (AID 2283456); conditions: mRNA level, 48 h; actives raise or lower the signal
Method in brief: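 Differentiated HepaRG cells, in serum-free induction medium with 0.5% DMSO, exposed 48 h in duplicate to 8-point half-log series from 100 uM. FOXO1 mRNA measured by TaqMan qRT-PCR, normalized to ACTB, GAPDH, POLR2A; bidirectional fit versus DMSO.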

[8] = read-out: growth arrest and DNA damage 45 (GADD45A), GADD45A (gene 1647); assay: LTEA_HepaRG_GADD45A: Life Technologies and Expression Analysis (LTEA) Assay for growth arrest and DNA damage 45 (GADD45A) using HepaRG (AID 2283458); conditions: mRNA level, 48 h; actives raise or lower the signal
Method in brief: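 Differentiated HepaRG cells exposed 48 h in serum-free induction medium to 8 concentrations, top 100 uM in half-log steps, 0.5% DMSO. GADD45A mRNA quantified by qRT-PCR, normalized to ACTB, GAPDH and POLR2A; bidirectional fit versus DMSO.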

[9] = read-out: Forkhead box O3 (FOXO3), FOXO3 (gene 2309); assay: LTEA_HepaRG_FOXO3: Life Technologies and Expression Analysis (LTEA) Assay for Forkhead box O3 (FOXO3) using HepaRG (AID 2283459); conditions: mRNA level, 48 h; actives raise or lower the signal
Method in brief: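 Differentiated human HepaRG cells, 48 h post-plating, exposed in duplicate for 48 h in serum-free induction medium; 8-point half-log series from 100 uM in 0.5% DMSO. FOXO3 mRNA by TaqMan qRT-PCR, normalized to ACTB/GAPDH/POLR2A; bidirectional fit versus DMSO.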

[10] = read-out: ABC Transporter (ABCB1), ABCB1 (gene 5243); assay: LTEA_HepaRG_ABCB1: Life Technologies and Expression Analysis (LTEA) Assay for ABC Transporter (ABCB1) using HepaRG (AID 2283460); conditions: mRNA level, 48 h; actives raise or lower the signal
Method in brief: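 HepaRG cells exposed in duplicate for 48 h in serum-free induction medium to eight half-log concentrations up to 100 uM in 0.5% DMSO. ABCB1 mRNA quantified by qRT-PCR, normalised to ACTB, GAPDH and POLR2A; fitted bidirectionally versus DMSO.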

[11] = read-out: growth arrest and DNA damage 45 (GADD45B), GADD45B (gene 4616); assay: LTEA_HepaRG_GADD45B: Life Technologies and Expression Analysis (LTEA) Assay for growth arrest and DNA damage 45 (GADD45B) using HepaRG (AID 2283461); conditions: mRNA level, 48 h; actives raise or lower the signal
Method in brief: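 Human HepaRG monolayers receive chemicals for 48 h at eight half-log concentrations, highest 100 uM, in 0.5% DMSO. Expression is measured by TaqMan qRT-PCR and normalized to ACTB, GAPDH and POLR2A.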

[12] = read-out: ABC Transporter (ABCC3), ABCC3 (gene 8714); assay: LTEA_HepaRG_ABCC3: Life Technologies and Expression Analysis (LTEA) Assay for ABC Transporter (ABCC3) using HepaRG (AID 2283462); conditions: mRNA level, 48 h; actives raise or lower the signal
Method in brief: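 Transcriptional change of ABCC3 in HepaRG after 48 h treatment, determined by qRT-PCR normalized to endogenous controls. Concentrations spanned eight half-log steps to 100 uM in 0.5% DMSO.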

[13] = read-out: ABC Transporter (ABCB11), ABCB11 (gene 8647); assay: LTEA_HepaRG_ABCB11: Life Technologies and Expression Analysis (LTEA) Assay for ABC Transporter (ABCB11) using HepaRG (AID 2283463); conditions: mRNA level, 48 h; actives raise or lower the signal
Method in brief: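 Differentiated human HepaRG cells in serum-free induction medium, dosed in duplicate for 48 h. Eight-point half-log series from 100 uM in 0.5% DMSO; ABCB11 mRNA by qRT-PCR, normalized to ACTB, GAPDH, POLR2A, fitted bidirectionally versus DMSO.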

[14] = read-out: ABC Transporter (ABCC2), ABCC2 (gene 1244); assay: LTEA_HepaRG_ABCC2: Life Technologies and Expression Analysis (LTEA) Assay for ABC Transporter (ABCC2) using HepaRG (AID 2283464); conditions: mRNA level, 48 h; actives raise or lower the signal
Method in brief: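 After plating and 48 h culture, HepaRG medium is replaced with serum-free induction medium and chemicals are added (8 concentrations, max 100 uM, 0.5% DMSO) for 48 h. Total RNA then undergoes qRT-PCR for ABCC2 with housekeeping normalization.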

[15] = read-out: Broad substrate specificity ATP-binding cassette transporter ABCG2 (Homo sapiens) (UniProt Q9UNQ0); assay: LTEA_HepaRG_ABCG2: Life Technologies and Expression Analysis (LTEA) Assay for ABC Transporter (ABCG2) using HepaRG (AID 2283465); conditions: mRNA level, 48 h; actives raise or lower the signal
Method in brief: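 Differentiated HepaRG cells were exposed for 48 h in serum-free induction medium to 8 half-log concentrations, top 100 uM, in 0.5% DMSO. ABCG2 mRNA was measured by qRT-PCR, normalized to ACTB, GAPDH and POLR2A, with bidirectional fitting versus DMSO.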

[16] = read-out: Peroxisomal acyl-coenzyme A oxidase 1 (ACOX1) gene, ACOX1 (gene 51); assay: LTEA_HepaRG_ACOX1: Life Technologies and Expression Analysis (LTEA) Assay for Peroxisomal acyl-coenzyme A oxidase 1 (ACOX1) gene using HepaRG (AID 2283467); conditions: mRNA level, 48 h; actives raise or lower the signal
Method in brief: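 HepaRG cells, plated 48 h then switched to serum-free induction medium, were exposed in duplicate for 48 h to 8-point half-log concentrations up to 100 uM in 0.5% DMSO. ACOX1 mRNA was measured by qRT-PCR, normalized to ACTB/GAPDH/POLR2A, and fitted bidirectionally versus DMSO.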

[17] = read-out: Alkaline Phosphatase, Placental (ALPP) gene, ALPP (gene 250); assay: LTEA_HepaRG_ALPP: Life Technologies and Expression Analysis (LTEA) Assay for Alkaline Phosphatase, Placental (ALPP) gene using HepaRG (AID 2283468); conditions: mRNA level, 48 h; actives raise or lower the signal
Method in brief: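 Using human liver HepaRG cells, chemicals are tested in duplicate over 48 h at half-log concentrations topping at 100 uM; phenobarbital 1 mM serves as induction control. ALPP mRNA change by qRT-PCR, bidirectional fit against vehicle.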

[18] = read-out: ATP-citrate lyase (ACLY), ACLY (gene 47); assay: LTEA_HepaRG_ACLY: Life Technologies and Expression Analysis (LTEA) Assay for ATP-citrate lyase (ACLY) using HepaRG (AID 2283466); conditions: mRNA level, 48 h; actives raise or lower the signal
Method in brief: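 Differentiated HepaRG cells exposed 48 h in serum-free induction medium to eight half-log concentrations up to 100 uM in 0.5% DMSO, duplicates. Transcript measured by Fluidigm TaqMan qRT-PCR, normalized to ACTB, GAPDH, POLR2A; bidirectional fit versus DMSO.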

[19] = read-out: CFLAR gene, CFLAR (gene 8837); assay: LTEA_HepaRG_CFLAR: Life Technologies and Expression Analysis (LTEA) Assay for CFLAR gene using HepaRG (AID 2283455); conditions: mRNA level, 48 h; actives raise or lower the signal
Method in brief: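 Differentiated HepaRG cells in serum-free induction medium were exposed 48 h in duplicate to eight half-log concentrations up to 100 uM in 0.5% DMSO; mRNA measured by TaqMan qRT-PCR, normalized to ACTB, GAPDH, POLR2A; bidirectional fitting versus DMSO.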

[20] = CEETOX_H295R_TESTO: CeeTox H295R High-throughput Steroidogenesis Assay for Testosterone (TESTO) (AID 2283457); conditions: actives raise or lower the signal
Method in brief: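 Steroidogenesis in H295R cells following OECD 456 with minor changes; 48 h exposure. Medium testosterone by HPLC-MS/MS, DMSO as baseline, with MTT viability run in parallel.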

Measured: AC50

Chain of Broad substrate specificity ATP-binding cassette transporter ABCG2 (Homo sapiens) (Q9UNQ0 whole entry, looked up): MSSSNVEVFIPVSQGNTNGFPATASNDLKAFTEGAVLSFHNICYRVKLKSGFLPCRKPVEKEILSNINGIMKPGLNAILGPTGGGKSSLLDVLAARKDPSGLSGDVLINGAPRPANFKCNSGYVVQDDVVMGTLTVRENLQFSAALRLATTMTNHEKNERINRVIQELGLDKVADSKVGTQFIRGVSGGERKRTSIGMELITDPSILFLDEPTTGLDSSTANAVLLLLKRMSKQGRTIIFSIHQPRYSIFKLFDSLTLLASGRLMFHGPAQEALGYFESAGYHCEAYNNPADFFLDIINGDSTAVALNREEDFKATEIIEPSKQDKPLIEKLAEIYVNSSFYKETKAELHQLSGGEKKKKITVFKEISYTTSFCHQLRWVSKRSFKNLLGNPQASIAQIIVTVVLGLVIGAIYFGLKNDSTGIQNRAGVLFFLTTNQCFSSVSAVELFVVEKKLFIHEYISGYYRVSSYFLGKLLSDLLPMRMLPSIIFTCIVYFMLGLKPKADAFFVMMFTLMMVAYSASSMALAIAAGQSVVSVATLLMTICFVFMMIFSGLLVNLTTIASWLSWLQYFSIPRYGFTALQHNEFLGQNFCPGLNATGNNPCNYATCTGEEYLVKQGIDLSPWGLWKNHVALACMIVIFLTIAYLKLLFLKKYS

O=C1C2CC=CCC2C(=O)N1SC(Cl)(Cl)Cl (stereo not drawn)
active: [6] 38.8 µM | [7] 77.1 µM | [13] 57.6 µM | [17] 10.8 µM
inactive: [1] | [2] | [3] | [4] | [5] | [8] | [9] | [10] | [11] | [12] | [14] | [15] | [16]

CCNC(=O)NC(=O)C(C#N)=NOC
active: [6] 50 µM | [8] 0.361 µM | [12] 0.791 µM
inactive: [1] | [2] | [3] | [4] | [5] | [7] | [9] | [10] | [11] | [13] | [14] | [15] | [18] | [16] | [17]

COC(=O)NC(=S)Nc1ccccc1NC(=S)NC(=O)OC
active: [6] 39.2 µM | [10] 17.4 µM | [14] 35.4 µM
inactive: [1] | [2] | [3] | [4] | [5] | [19] | [7] | [8] | [9] | [11] | [12] | [13] | [15] | [16]

CNC(=O)Oc1cccc2ccccc12
active: [1] 0.0193 µM
inactive: [2] | [3] | [4] | [5] | [6] | [19] | [7] | [8] | [9] | [10] | [11] | [12] | [13] | [14] | [15] | [18] | [16]

CCCCOCN(C(=O)CCl)c1c(CC)cccc1CC
active: [6] 74 µM | [10] 83.7 µM
inactive: [1] | [2] | [3] | [4] | [5] | [19] | [7] | [8] | [9] | [11] | [12] | [13] | [14] | [15] | [16]

CCNP(=S)(OC)O/C(C)=C/C(=O)OC(C)C (stereo not drawn)
active: [6] 14.3 µM | [10] 13 µM | [14] 13.1 µM | [15] 13.6 µM
inactive: [1] | [2] | [3] | [4] | [5] | [19] | [7] | [8] | [9] | [11] | [12] | [13] | [16] | [17]

COCc1cnc(C2=NC(C)(C(C)C)C(=O)N2)c(C(=O)O)c1 (stereo not drawn)
inactive: [2] | [3] | [4] | [5] | [19] | [7] | [20] | [8] | [9] | [10] | [11] | [12] | [13] | [14] | [15] | [18] | [16]
active: [6] 65.5 µM
